# High-throughput results from PubChem.
# Compounds with a hit are over-represented: about 7.9% of the library has one in this group of screens.
# KB-3-1 cytotox = qHTS assay for MDR1-selective chemotherapeutics: Primary screen using the parental adenocarcinoma cell KB-3-1; KB-3-1 viability, CellTiter-Glo ATP luminescence, 72 h; Potency, µM (series often up to 46.1 µM), hits mostly cytotoxic; hit rate 1.4% among 400,000; AID 1347075, 2019; further: on the % scale 0 is the no-effect control and ±100 the full control effect; nearly all actives have a fitted effect of over 60% in size
#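 KB-3-1 cells, DMEM (no phenol red) + 10% FBS; compound by pin transfer, 72 h, 37 °C. Readout: CellTiter-Glo luminescence after 10 min. Data normalized, curve-fitted.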
# KB-V1 cytotox = qHTS assay for MDR1-selective chemotherapeutics: Primary screen using the drug-selected MDR subline cells KB-V1. KB-V1 MDR cells viability, CellTiter-Glo, 72 h. AID 1347076, 2019. hit rate 3.4% among 400,000. Potency, µM (highest dose often 46.1 µM), most hits filed as cytotoxic; further: on the % scale 0 is the no-effect control and ±100 the full control effect; nearly all actives have a fitted effect of over 60% in size
#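 Readout: CellTiter-Glo luminescence, 10 min after addition. Cells: KB-V1 MDR subline, 72 h at 37 degrees C with compound. Analysis: corrected, normalized data fitted to concentration-effect curves.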
# HT1080NT lethal = qHTS for induction of synthetic lethality in tumor cells producing 2HG: qHTS for the HT-1080-NT fibrosarcoma cell line. HT-1080-NT fibrosarcoma viability, CellTiter-Glo ATP luminescence, 48 h. Potency, µM (top dose mostly 46.1 µM), for inactives: at the top dose activity, negative = less viability, most hits filed as cytotoxic. hit rate 1.6% among 360,000. AID 686970, 2013;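 further: NT is the 2HG producing partner of a matched IDH1 knockdown line; 0% = DMSO-treated cells and -100% = media-only wells without cells; nearly all actives have a fitted effect of over 55% in size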
#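 Viability by CellTiter-Glo luminescence after 48 h compound exposure at 37C of HT-1080-NT cells (750/well, RPMI, 5% FBS). % activity scaled between DMSO wells and medium-only wells, then curve-fitted and categorized by curve class.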
# SW480 rereplic = A quantitative high throughput screen for small molecules that induce DNA re-replication in SW480 colon adenocarcinoma cells; SW480 DNA re-replication, Hoechst DNA content imaging, 48 h; Potency, µM (doses to about 46.1 µM), for the others: top-dose re-replication activation, most hits filed as activators; hit rate 1.8% among 340,000; further: % of control where 0% means no effect; nearly all actives have a fitted effect of over 55% in size
#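 Image-based read-out: total Hoechst fluorescence of nuclei (405 nm excitation, 500-530 nm emission), with hits raising the fraction of high-intensity nuclei. SW480 colon cells incubated 48 hr with compounds at 37 C.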
# MCF10A rerep = A quantitative high throughput screen for small molecules that induce DNA re-replication in MCF 10a normal breast cells; MCF 10A DNA re-replication, Hoechst nuclear intensity, 48 h; Potency, µM (highest dose often 46.1 µM), for the others: at the highest dose activity, positive = re-replication, usual class: activators; hit rate 2.9% among 350,000; AID 624296, 2012; further: % of control where 0% means no effect; nearly all actives have a fitted effect of over 50% in size
# HT1080 IDH1KD tx = qHTS for induction of synthetic lethality in tumor cells producing 2HG: qHTS for the HT-1080-IDH1KD cell line; HT-1080 IDH1 knockdown viability, ATP luminescence, 48 h; Potency, µM (highest dose often 46.1 µM), inactives show top-dose activity, negative = toxicity, actives largely listed as cytotoxic; hit rate 2% among 360,000;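 further: 0% = DMSO wells and -100% = cell-free medium wells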
#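 Cytotoxicity counter-line: IDH1KD HT-1080, 48 h, CellTiter-Glo. Curves classed by r2, magnitude and activity.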
# * hit, by the source's call; i = inactive; ? = inconclusive; . = no result given; ! = not confirmed by another sample; [ ] = dose if it differs, or a comment. The call rests on the fitted dose curve; in most records, active means well fitted curve in the direction sought with a large enough effect; inconclusive means small, poorly fitted or top-dose-only effect, or another doubt; inactive means no such curve, though single readings can be large; an effect the other way counts as inactive or inconclusive. Potency means the concentration at half of the fitted maximal effect.
SMILES,KB-3-1 cytotox,KB-V1 cytotox,HT1080NT lethal,SW480 rereplic,MCF10A rerep,HT1080 IDH1KD tx
CCN(CC)P(=S)(c1c(C)nc2ccccn12)c1c(C)nc2ccccn12,?,i,-12%,10µM*,65%,?
c1ccc2c(CN3CCCCCC3)c[nH]c2c1,15µM*,i,-6%,0%,-7%,-20%
CC(C)C(NC(=O)C(C(C)C)N(C)C)C(=O)N(C)C(C(=O)N1CCCC1C(=O)N1CCCC1C(=O)NCc1ccccc1)C(C)C (centres undefined),?,21µM*,0.21µM*,?,?,?
O=c1ccc2c(O)c3ccoc3cc2o1,i,i,-2%,0.18µM*,11%,-1%
CC(C)n1c(/C=C/[C@@H](O)C[C@@H](O)CC(=O)O)c(-c2ccc(F)cc2)c2ccccc21,15µM*,18µM*,1.5µM*,3%,6%,1.5µM*
O=C(c1ccc2c(c1)OCO2)N1CCC2(CC1)OCCO2,i,i,4%,-11%,-1%,12%
C=CCNC(=O)c1c(N)n(Cc2ccco2)c2nc3ccccc3nc12,i,i,?,12%,20%,?
NS(=O)(=O)c1ccc(CCNc2nn3c(-c4ccc(F)c(Cl)c4)cnc3s2)cc1,i,i,?,.,.,12µM*
Cc1noc(C)c1C(=O)N1CCC2(CC1)Oc1ccc(F)cc1C(=O)C21CC(c2ccc(Cl)cc2)=NO1 (centres undefined),i,i,-4%,?,4%,-1%
O=c1[nH]c2ccccc2n1C1CCN(C(CCc2ccccc2)c2nnnn2C2CCCC2)CC1 (centres undefined),?,3.3µM*,?,.,.,?
CN1CCN(Cc2nc3ccccc3n2C)CC1,i,i,-2%,-4%,0%,2%
C=CCn1c(O)c(C(C)=NCc2cccnc2)c(=O)[nH]c1=O,i,i,-1%,9%,4%,-7%
Cc1cccc(CN2C(=O)CN=C(c3ccccc3Cl)c3cc(Cl)ccc32)c1,i,i,.,.,.,.
Cc1ccc(-c2cc(-c3ccc(C)cc3)[n+](-c3ccc(C(=O)[O-])cc3)c(-c3ccc(C)cc3)c2)cc1,i,i,-17%,-3%,?,-15%
CCCCn1c(=O)c(C(=O)NCCc2ccccc2)c(O)c2ccccc21,i,i,0%,-39%,18µM*,0%
COP(=O)(OC)c1nc(-c2cccc3ccccc23)oc1NCCc1ccccc1,i,?,?,?,21µM*,?
O=C(NCc1cccnc1)c1ccc(COc2ccc3c(c2)CCC3)o1,i,18µM*,?,9%,?,?
COc1ccc2c(c1OC)C(=O)OC2C1c2cc3c(cc2CCN1C)OCO3 (centres undefined),i,?,6%,-6%,?,1%
CCOC(=O)C1(CCc2ccccc2)CCN(C2CCSCC2)CC1,i,?,0%,?,8%,11%
O=C1C(I)=CC(=C(c2cc(I)c(O)c(I)c2)c2ccccc2C(=O)O)C=C1I,.,.,.,-3%,?,.
CC1(C)C(C=C(Cl)Cl)C1C(=O)OCc1cccc(Oc2ccccc2)c1 (centres undefined),i,i,?,-48%,0.0052µM*!,-1%
O=C1CC2OCC=C3CN4CCC56c7ccccc7N1C5[C@H]2[C@H]3C[C@H]46 (some centres undefined) (tested in a mixture with another compound),.,.,.,-5%,.,.
CCC(CC)N1CCN(Cc2nc3ccccc3c(=O)n2-c2ccc(F)cc2)CC1,i,?,2%,-23%,0.58µM*,1%
N[C@H]1C[C@H]1c1ccccc1,.,.,.,-6%,0%,.
CCOC(=O)[C@]12Cc3cc(Cl)ccc3[C@H]1N(C(C)C)C(=O)c1ccccc12,2.6µM*,5.2µM*,4.6µM*,.,.,3.3µM*
SMILES,KB-3-1 cytotox,KB-V1 cytotox,HT1080NT lethal,SW480 rereplic,MCF10A rerep,HT1080 IDH1KD tx
CCOc1c(P(=S)(N(C)C)N(C)C)c(C)nn1-c1ccccc1,i,i,15%,-5%[9.22 µM],5%,10%
COC(=O)c1ccc(COC(=O)c2nn(C)c(=O)c3ccccc23)cc1,i,i,5%,-21%,-9%,4%
COc1cccc(CN2CC=C(c3ccc(F)cc3)CC2)c1,i,i,-10%,0%[9.22 µM],-5%,-20%
O=C(Nc1ccc(F)c([N+](=O)[O-])c1)c1cccn(Cc2ccccc2)c1=O,i,i,.,.,.,.
Oc1cc(Cl)c(Cl)c(Cl)c1Cl,i,i,.,-3%,15µM*,.
C[n+]1c(-c2ccccc2)c2cc(N)ccc2c2ccc(N)cc21,2.9µM*,i,6.5µM*,-97%,-26%,1.3µM*
Cc1ccccc1-n1c(O)c(/C=C2/C(c3ccccc3)=Nc3ccccc32)c(=O)[nH]c1=O,2.1µM*,1.5µM*,?,.,5.2µM*,?
CC(=O)OC1CC(OC2C(O)CC(OC3C(O)CC(OC4CCC5(C)C(CCC6C5CCC5(C)C(C7=CC(=O)OC7)C(O)CC65O)C4)OC3C)OC2C)OC(C)C1OC1OC(CO)C(O)C(O)C1O (centres undefined),1.2µM*,?,0.65µM*,1.2µM*,?,1.3µM*
CC(=O)OCC12CC(OC(=O)CC(C)C)C(C)=CC1OC1C(O)C(OC(C)=O)C2(C)C12CO2 (centres undefined),0.0092µM*,?,0.26µM*,?,?,.
CN(C)C(=S)SC(=S)N(C)C,.,.,.,2.7µM*,3%,.
O=C(COc1ccccc1Cl)N1CCN(CCc2ccccn2)CC1,i,i,.,.,.,.
C/C(=N\NC(N)=S)C12CC3CC(CC(C3)C1)C2,i,i,5µM*,26µM*,7.3µM*,6.3µM*
COP(C)(=O)c1c(C)nn(-c2ccccc2)c1C (centres undefined),i,i,-3%,-2%,?,6%
CCN(C[C@H]1N[C@@](C)(C(=O)OC)[C@H]2C(=O)N(Cc3ccccc3)C(=O)[C@@H]12)C(=O)Nc1ccccc1,i,i,0%,?,1%,-2%
O=C(c1ccc2c3c(cccc13)CC2)C1CCCN(CC2CC2)C1 (centres undefined),i,?,?,6%,-5%,16µM*
OC(O)C(Cl)(Cl)Cl,.,.,.,1%,-6%,.
